Among the data in paper PMC11062922 (Nature Chemical Biology, 2023) are potency estimated from few doses values, retold here.

The test system of assay [1] is AAK1. Also on record: species or system human, MV4-11 + K-562 + COLO205 + SK-N-BE2 + OVCAR-8. Particulars: read-out: apparent Kd, n = 1.
Assay [2] concerns GSK3A. On the set-up: species or system human, MV4-11 + K-562 + COLO205 + SK-N-BE2 + OVCAR-8. Particulars: read-out: apparent Kd, n = 1.
The subject of assay [3] is GSK3B. Also on record: species or system human, MV4-11 + K-562 + COLO205 + SK-N-BE2 + OVCAR-8. The settings on record: read-out: apparent Kd, n = 1.
Assay [4] deals with Q6ZSR9 (human, UniProt Q6ZSR9). Also on record: species or system MV4-11 + K-562 + COLO205 + SK-N-BE2 + OVCAR-8. Particulars: read-out: apparent Kd, n = 1.
Sequence of Q6ZSR9 (Q6ZSR9 whole entry, looked up): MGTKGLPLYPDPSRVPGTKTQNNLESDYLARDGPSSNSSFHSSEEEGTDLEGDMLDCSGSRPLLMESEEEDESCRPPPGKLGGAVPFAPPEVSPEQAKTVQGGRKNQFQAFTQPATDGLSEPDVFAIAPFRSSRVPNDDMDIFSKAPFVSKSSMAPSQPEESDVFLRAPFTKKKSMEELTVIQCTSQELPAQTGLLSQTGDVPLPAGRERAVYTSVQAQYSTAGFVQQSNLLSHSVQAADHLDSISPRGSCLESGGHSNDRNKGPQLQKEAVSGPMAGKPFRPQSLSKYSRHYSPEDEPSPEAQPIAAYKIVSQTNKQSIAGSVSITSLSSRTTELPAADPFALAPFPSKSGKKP
In assay [5] the test system is BMP2K. On the set-up: species or system human, MV4-11 + K-562 + COLO205 + SK-N-BE2 + OVCAR-8. The settings on record: read-out: apparent Kd, compound concentrations: 100 nM and 1000 nM (sheet 'Samples'), n = 1.
For assay [6], the system named is CSNK2A1;CSNK2A3. On the set-up: species or system human, MV4-11 + K-562 + COLO205 + SK-N-BE2 + OVCAR-8. Particulars: read-out: apparent Kd, compound concentrations: 100 nM and 1000 nM (sheet 'Samples'), n = 1.
Assay [7] has as its system CSNK2A2. Also on record: species or system human, MV4-11 + K-562 + COLO205 + SK-N-BE2 + OVCAR-8. Particulars: read-out: apparent Kd, compound concentrations: 100 nM and 1000 nM (sheet 'Samples'), n = 1.
Assay [8] deals with FLT3. On the set-up: species or system human, MV4-11 + K-562 + COLO205 + SK-N-BE2 + OVCAR-8. Particulars: read-out: apparent Kd, compound concentrations: 100 nM and 1000 nM (sheet 'Samples'), n = 1.
For assay [9], the system named is FLT4. On the set-up: species or system human, MV4-11 + K-562 + COLO205 + SK-N-BE2 + OVCAR-8. The settings on record: read-out: apparent Kd; compound concentrations: 100 nM and 1000 nM (sheet 'Samples'), CATDS: 8.0407033957096193E-3; n = 1.
Assay [10] relates to GAK. On the set-up: species or system human, MV4-11 + K-562 + COLO205 + SK-N-BE2 + OVCAR-8. The settings on record: read-out: apparent Kd, compound concentrations: 100 nM and 1000 nM (sheet 'Samples'), n = 1.
Assay [11] relates to MELK. Also on record: species or system human, MV4-11 + K-562 + COLO205 + SK-N-BE2 + OVCAR-8. Particulars: read-out: apparent Kd, compound concentrations: 100 nM and 1000 nM (sheet 'Samples'), n = 1.
Assay [12] relates to NUAK1. On the set-up: species or system human, MV4-11 + K-562 + COLO205 + SK-N-BE2 + OVCAR-8. Particulars: read-out: apparent Kd, compound concentrations: 100 nM and 1000 nM (sheet 'Samples'), n = 1.
Assay [13] concerns PAK4. On the set-up: species or system human, MV4-11 + K-562 + COLO205 + SK-N-BE2 + OVCAR-8. The settings on record: read-out: apparent Kd, compound concentrations: 100 nM and 1000 nM (sheet 'Samples'), n = 1.
Assay [14] concerns PKN1. Also on record: species or system human, MV4-11 + K-562 + COLO205 + SK-N-BE2 + OVCAR-8. Particulars: read-out: apparent Kd, compound concentrations: 100 nM and 1000 nM (sheet 'Samples'), n = 1.
The test system of assay [15] is PKN3. Also on record: species or system human, MV4-11 + K-562 + COLO205 + SK-N-BE2 + OVCAR-8. The settings on record: read-out: apparent Kd; compound concentrations: 100 nM and 1000 nM (sheet 'Samples'), CATDS: 6.8634871166861197E-3; n = 1.
The subject of assay [16] is RET. On the set-up: species or system human, MV4-11 + K-562 + COLO205 + SK-N-BE2 + OVCAR-8. Particulars: read-out: apparent Kd, compound concentrations: 100 nM and 1000 nM (sheet 'Samples'), n = 1.
In assay [17] the test system is SIK2. On the set-up: species or system human, MV4-11 + K-562 + COLO205 + SK-N-BE2 + OVCAR-8. The settings on record: read-out: apparent Kd; compound concentrations: 100 nM and 1000 nM (sheet 'Samples'), CATDS: 1.8714442667333402E-2; n = 1.
Setting [18] is: compound concentrations:100 nM and 1000 nM (sheet 'Samples').

Where two headings read alike, the source gives them in different places.

Take `CNCc1ccc(-c2cc(-c3nc(-c4ccc(S(=O)(=O)C(C)C)cc4)cnc3N)on2)cc1` [VE-822]: the potency estimated from few doses in assay [1] (setting [18]) was 1850 nM; in [2] (setting [18]) it was 684 nM; in [3] (setting [18]), 810 nM; in assay [4] (setting [18]) it was 1240 nM.
On to `COC(=O)c1cccc(NC(=O)NC2CCN(c3ccnc(Nc4cc(OC)c(OC)c(OC)c4)n3)C2)c1` (stereo not shown) [GSK1379767A], for which, in [1] (compound concentrations: 100 nM and 1000 nM (sheet 'Samples'), CATDS: 0.10680715656565699), the potency estimated from few doses was 1510 nM.
In the case of `Cc1ccccc1C1=C(c2cn(C)c3ccccc23)C(=O)NC1=O` [RO0317612-000], in assay [1] (compound concentrations: 100 nM and 1000 nM (sheet 'Samples'), CATDS: 0.12392874635964), the potency estimated from few doses is 1650 nM.
Consider `O=C(O)C(F)(F)F.O=C(O)C(F)(F)F.O=c1[nH]ccc2nc(N[C@@H]3CCCNC3)nc(Nc3ccc(S(=O)(=O)N4CCOCC4)cc3)c12.O=c1[nH]ccc2nc(N[C@@H]3CCCNC3)nc(Nc3ccc(S(=O)(=O)N4CCOCC4)cc3)c12` [GSK2177277A], for which the potency estimated from few doses in assay [1] (compound concentrations: 100 nM and 1000 nM (sheet 'Samples'), CATDS: 1.8142496176493599E-2) is 64.1 nM; in assay [5] (CATDS: 3.1293832570600401E-2) it was 23.6 nM; in [6] (CATDS: 9.7881749935300605E-3), 292 nM; in assay [7] (CATDS: 1.40967137709553E-2), 111 nM; in assay [8] (CATDS: 9.0751024069003396E-3), 370 nM; in [9], 563 nM. Besides, the potency estimated from few doses in [10] (CATDS: 7.9677595893025404E-3) is 583 nM; in assay [2] (compound concentrations: 100 nM and 1000 nM (sheet 'Samples'), CATDS: 2.6961640495366201E-2) it was 30.4 nM; in [3] (compound concentrations: 100 nM and 1000 nM (sheet 'Samples'), CATDS: 2.05762593754709E-2), 49.8 nM; in [11] (CATDS: 1.3446305906565099E-2), 125 nM; in assay [12] (CATDS: 0.191214314920645), 2.02 nM; in [13] (CATDS: 1.6910585220633E-2), 74.2 nM. The potency estimated from few doses in [14] (CATDS: 1.2984656701456401E-2) was 136 nM; in [15], 1090 nM; in assay [4] (compound concentrations: 100 nM and 1000 nM (sheet 'Samples'), CATDS: 1.64498976329738E-2), 78.7 nM; in assay [16] (CATDS: 2.8395704553292499E-2), 27.8 nM; in [17], 60.1 nM.
With `CN[C@H](C#Cc1c(F)ccc2c1/C(=C/c1[nH]ccc1OC)C(=O)N2)CO.Cl` [RO0283049-001], the potency estimated from few doses in assay [1] (compound concentrations: 100 nM and 1000 nM (sheet 'Samples'), CATDS: 2.8240152121160999E-2) is 574 nM; in assay [5] (CATDS: 7.2716114591836398E-2), 79.8 nM; in [6] (CATDS: 2.0504154829503698E-2), 1690 nM; in assay [7] (CATDS: 2.5963864867474401E-2), 730 nM; in assay [8] (CATDS: 0.132856529197414) it was 31.3 nM; in [10] (CATDS: 2.5381960568832601E-2) it was 781 nM. Besides, the potency estimated from few doses is 145 nM in assay [2] (compound concentrations: 100 nM and 1000 nM (sheet 'Samples'), CATDS: 5.21732936396841E-2); 137 nM in [3] (compound concentrations: 100 nM and 1000 nM (sheet 'Samples'), CATDS: 5.3689374792110299E-2); 783 nM in assay [11] (CATDS: 2.5364281194585201E-2); 125 nM in assay [12] (CATDS: 5.6502774837069003E-2); 685 nM in [13] (CATDS: 2.6532527955357901E-2); 651 nM in [4] (compound concentrations: 100 nM and 1000 nM (sheet 'Samples'), CATDS: 2.6998984012354399E-2). Moreover, the potency estimated from few doses in [16] (CATDS: 3.2863733799292097E-2) is 389 nM.
For `O=C1N=C(N[C@H](CO)c2ccccc2)S/C1=C\c1ccc2ncccc2c1` [RO4554339-000], the potency estimated from few doses in assay [1] (compound concentrations: 100 nM and 1000 nM (sheet 'Samples'), CATDS: 0.10816447707824001) is 735 nM; in assay [6] (CATDS: 0.26590884807239001) it was 111 nM; in assay [7] (CATDS: 0.32699476113935999) it was 80.2 nM; in assay [4] (compound concentrations: 100 nM and 1000 nM (sheet 'Samples'), CATDS: 9.0735809704368106E-2) it was 1320 nM.
With `CNCC1CCn2c(c(C3=C(c4cn(C)c5ccccc45)C(=O)NC3=O)c3ccccc32)C1` (stereo not shown) [RO0318676-000], the potency estimated from few doses in assay [1] (compound concentrations: 100 nM and 1000 nM (sheet 'Samples'), CATDS: 2.7439250549300399E-2) is 1910 nM; in assay [10] (CATDS: 3.3618066019117501E-2), 961 nM; in assay [2] (compound concentrations: 100 nM and 1000 nM (sheet 'Samples'), CATDS: 6.7317846208259105E-2) it was 171 nM; in assay [3] (compound concentrations: 100 nM and 1000 nM (sheet 'Samples'), CATDS: 7.2494529815898601E-2), 146 nM; in assay [14] (CATDS: 2.8488431691069401E-2) it was 1650 nM; in assay [4] (compound concentrations: 100 nM and 1000 nM (sheet 'Samples'), CATDS: 2.7484619244742201E-2), 1890 nM.
